Source: PubChem (National Center for Advancing Translational Sciences (NCATS))
In the library only some 7% were active in any assay of this set; here they are far more common.
ATXN2 expr inh: reduces ATXN2 reporter expression in HEK-293 cells. HEK-293 ATXN2-luciferase reporter, luminescence, 24 h. Potency, µM (doses to about 57 µM), most hits filed as inhibitors. 0.72% of 360,000 active. AID 1745845; further: nearly all actives have a fitted effect of over 55% in size
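ATXN2-luciferase reporter cells (luciferase flanked by upstream and downstream ATXN2 gene portions) were treated 24 h at 37 °C with compounds at up to 57 uM. SteadyGlo luminescence gave expression; GF-AFC fluorescence gave viability.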
a7 integrin act: activators of alpha7 integrin expression for muscular dystrophy. Potency, µM (highest dose often 38.3 µM), actives largely listed as activators. AID 624291. 0.064% of 350,000 active. alpha7betagal myoblasts, beta-gal FDG fluorescence, 48 h; further: nearly all actives have a fitted effect of over 60% in size
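Alpha7betagal+/- myoblasts (passage 13) were plated 16-24 hr, then exposed to compounds (1:260 dilution of DMSO stock) for 48 hours at 37C. After MPER lysis, β-galactosidase reporter activity was read as FDG fluorescence (ex 480/em 540) after 30 minutes.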
S2 tox: cell viability loss in ATXN counter-screen | 0.49% of 400,000 active | Potency, µM (titrated, usually from 56.7 µM), hits mostly cytotoxic | AID 651635 | S2 cells (HEK-293 line with an ATXN2-luciferase reporter) viability, CellTiter-Fluor protease fluorescence, 24 h; further: nearly all actives have a fitted effect of over 40% in size
IL1B secr inh: blocks inflammasome-driven IL-1 beta release | THP-1 LPS/ATP IL-1B secretion, AlphaLISA, 16 h; hits give low values | activity change, % at 57.5 µM | 4.7% of 360,000 active | AID 743279; in the data active means activity change below about -50%; inconclusive means mostly about -30% to -49%
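THP-1 cells pretreated 1 hr with compounds (up to 57.5 uM final), then stimulated with LPS (250 ng/mL final) plus ATP (1.25 mM final); secreted IL-1B measured by AlphaLISA after 16 hr, decreased signal indicating inhibition.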
D3 antag: D3 dopamine receptor (human) antagonism; P35462; D3R cells, DiscoveRx beta-arrestin luminescence, antagonist mode; hits give low values; max response, negative = inhibition, %; 2.5% of 360,000 active; AID 652054; in the data active means max response below about -50%; inconclusive means no clear call, values can overlap the other calls
Target sequence (P35462 whole entry, looked up): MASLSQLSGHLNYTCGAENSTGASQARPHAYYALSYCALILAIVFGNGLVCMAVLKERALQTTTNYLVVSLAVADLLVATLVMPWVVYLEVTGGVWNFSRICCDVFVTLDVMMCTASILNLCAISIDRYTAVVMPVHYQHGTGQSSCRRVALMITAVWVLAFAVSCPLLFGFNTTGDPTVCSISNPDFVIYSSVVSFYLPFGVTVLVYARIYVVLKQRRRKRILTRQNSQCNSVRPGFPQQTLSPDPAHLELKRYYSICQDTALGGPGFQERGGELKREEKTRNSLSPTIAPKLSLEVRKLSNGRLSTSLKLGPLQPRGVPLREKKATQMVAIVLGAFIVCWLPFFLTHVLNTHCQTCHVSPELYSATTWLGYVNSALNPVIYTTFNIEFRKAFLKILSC
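Cells plated overnight at 1500 cells/well, then exposed to library compounds with dopamine controls for 90 minutes at 37 degrees C. DiscoveRx reagent added for 30–60 minutes at room temperature; luminescence read, quantitative HTS format.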
D3 ag: D3 dopamine receptor (human) agonism. max activation, %. D3R DiscoveRx beta-arrestin cells, luminescence, 90 min. 0.58% of 410,000 active. P35462; in the data active means max activation above about 30%
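Agonist mode: compounds and dopamine controls were applied to plated cells for 90 min at 37 degrees C after an overnight attachment at 1500 cells/well. Luminescent read-out followed 30 - 60 minutes at room temperature with DiscoveRx detection reagent.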
Hits are given with their value; [ ] = dose if it differs, or a comment. Unless noted, the call rests on the fitted dose curve; in most records, active means well fitted curve in the direction sought with a large enough effect; inconclusive means small, poorly fitted or top-dose-only effect, or another doubt; inactive means no such curve, though single readings can be large; an effect the other way counts as inactive or inconclusive.

Results for S=c1[nH]nc(Cc2c[nH]c3ccccc23)o1 ?
ATXN2 expr inh: inactive; a7 integrin act: inactive; S2 tox: inactive; IL1B secr inh: inactive; D3 antag: inactive; D3 ag: inactive

How did Cc1cc(C)c2sc(N(Cc3cccnc3)C(=O)CCS(=O)(=O)c3ccccc3)nc2c1 do in these assays?
D3 ag: inactive

Results for O=C(N/N=C/c1cc(Cl)cc([N+](=O)[O-])c1O)c1cccc(S(=O)(=O)N2CCOCC2)c1 ?
ATXN2 expr inh: inconclusive; a7 integrin act: inactive; S2 tox: inactive; IL1B secr inh: inactive; D3 antag: -93; D3 ag: inactive

How did Cc1ccc2cc(CN(Cc3ccccc3)Cc3nnnn3C3CCCC3)c(=O)[nH]c2c1 do in these assays?
ATXN2 expr inh: inconclusive; a7 integrin act: inactive; S2 tox: inconclusive; IL1B secr inh: -63; D3 antag: inactive; D3 ag: inactive

What do the screens show for `O=C(CCCN1C(=O)/C(=C/c2ccccc2Cl)SC1=S)NNC(=O)c1ccc(Cl)cc1Cl`?
ATXN2 expr inh: 2.5µM; a7 integrin act: inactive; S2 tox: inactive; IL1B secr inh: inactive; D3 antag: inactive; D3 ag: inactive

How did CCC1CCCCN1S(=O)(=O)c1ccc(NC(=O)c2nc(S(C)(=O)=O)ncc2Cl)cc1 (stereo not given) do in these assays?
ATXN2 expr inh: 16µM; a7 integrin act: inactive; S2 tox: 13µM; IL1B secr inh: -101; D3 antag: inactive; D3 ag: inactive

Results for Clc1ccc(SCCOCCN2CCCCC2)cc1 ?
ATXN2 expr inh: inactive; a7 integrin act: inactive; S2 tox: inactive; IL1B secr inh: inactive; D3 antag: -80; D3 ag: inactive

What do the screens show for `Nc1c(-c2ccc(Cl)cc2)cnn1C1CCS(=O)(=O)C1` (stereo not given)?
ATXN2 expr inh: inactive; a7 integrin act: inactive; S2 tox: inactive; IL1B secr inh: inactive; D3 antag: inactive; D3 ag: inactive

What do the screens show for `O=c1c(Cl)c(Cl)cnn1Cc1nnc(-c2ccc(Cl)cc2)o1`?
ATXN2 expr inh: inconclusive; a7 integrin act: inactive; S2 tox: inconclusive; IL1B secr inh: -101; D3 antag: -87; D3 ag: inactive

What do the screens show for `Cc1nn2c(NCCN(C)C)c3c(nc2c1-c1ccccc1)CCCC3`?
ATXN2 expr inh: inactive; a7 integrin act: inactive; IL1B secr inh: -58; D3 antag: inactive; D3 ag: inactive

How did C#Cc1cccc(Nc2nc(NCc3ccccc3OC)nc3ccsc23)c1 do in these assays?
ATXN2 expr inh: 20µM; S2 tox: 20µM; IL1B secr inh: -71.2; D3 antag: inactive; D3 ag: inactive

How did Cc1ccc[n+](C(C)C(=O)Nc2ccc(C)c([N+](=O)[O-])c2)c1 (stereo not given) do in these assays?
ATXN2 expr inh: inactive; a7 integrin act: inactive; S2 tox: inactive; IL1B secr inh: inactive; D3 antag: -70; D3 ag: inactive

How did CN(C(=O)CSc1cn(CC(=O)N2CCCCCC2)c2ccccc12)c1ccccc1 do in these assays?
D3 ag: inactive

How did N#C/C(=C\c1c(Oc2ccc(Cl)cc2)nc2ccccn2c1=O)C(=O)NC1CCS(=O)(=O)C1 (stereo not given) do in these assays?
ATXN2 expr inh: inactive; a7 integrin act: inactive; IL1B secr inh: -100.2; D3 antag: inactive; D3 ag: inactive

What do the screens show for `O=C(O)c1ccc(N2CCN(C(c3ccccc3)c3ccccc3)CC2)c([N+](=O)[O-])c1`?
ATXN2 expr inh: inactive; a7 integrin act: inactive; S2 tox: inactive; IL1B secr inh: inactive; D3 antag: inactive; D3 ag: inactive

What do the screens show for `COC(=O)c1c(C)oc2ccc(N(C(=O)c3ccncc3)S(=O)(=O)c3ccc(Br)cc3)cc12`?
ATXN2 expr inh: inactive; S2 tox: inconclusive; D3 ag: inactive

Results for O=C(N/N=C/c1cccc(OC(=O)c2ccc3c(c2)OCO3)c1)c1cncc(Br)c1 ?
ATXN2 expr inh: inactive; a7 integrin act: inactive; S2 tox: inactive; IL1B secr inh: inactive; D3 antag: inactive; D3 ag: inactive

What do the screens show for `O=C(C1CCCCC1)N1C[C@@H](n2cc(-c3ccc(F)cc3)nn2)[C@H](O)C[C@@H]1c1ccc(Cl)cc1`?
ATXN2 expr inh: inconclusive; a7 integrin act: inactive; IL1B secr inh: inconclusive; D3 antag: inactive; D3 ag: inactive

How did CN(C)CCOC1(Cc2ccc(F)cc2)CCC(C(C)(C)C)CC1 (stereo not given) do in these assays?
ATXN2 expr inh: inactive; a7 integrin act: inactive; IL1B secr inh: -104; D3 antag: inactive; D3 ag: inactive

What do the screens show for `Clc1ccccc1/C=N/N1CCN(Cc2ccccc2)CC1`?
ATXN2 expr inh: inactive; a7 integrin act: inactive; S2 tox: inactive; IL1B secr inh: inactive; D3 antag: inactive; D3 ag: inactive

Results for COc1ccc(Cl)cc1NC(=O)NC1CCCCC1 ?
ATXN2 expr inh: inactive; a7 integrin act: inactive; S2 tox: inactive; IL1B secr inh: inactive; D3 antag: inactive; D3 ag: inactive

What do the screens show for `CCc1nc2c(OCc3ccccc3C(=O)OC)cccn2c1N(C)C(=O)c1ccncc1`?
ATXN2 expr inh: inactive; S2 tox: inactive; IL1B secr inh: inactive; D3 antag: inactive; D3 ag: inactive

What do the screens show for `COc1ccc(C2c3ccc(O)cc3Oc3ncn(Cc4ccccc4)c(=N)c32)cc1OC` (stereo not given)?
ATXN2 expr inh: inactive; a7 integrin act: inactive; S2 tox: inactive; IL1B secr inh: -72.8; D3 antag: inactive; D3 ag: inactive

How did S=C(NCc1ccco1)N1CCN(c2nc(-c3ccccc3)cs2)CC1 do in these assays?
ATXN2 expr inh: inactive; a7 integrin act: inactive; S2 tox: inactive; IL1B secr inh: -73; D3 antag: inactive; D3 ag: inactive

What do the screens show for `Cc1cc(C(=O)O)ccc1-n1c(C)cc(/C=C(/C#N)C(=O)Nc2ccccc2)c1C`?
ATXN2 expr inh: inactive[11.3 µM]; a7 integrin act: inactive; S2 tox: inactive; IL1B secr inh: -65.9; D3 antag: inactive; D3 ag: inactive

How did CCOC(=O)CSc1cc(CS(=O)(=O)c2ccccc2)nc(-c2ccccc2)n1 do in these assays?
ATXN2 expr inh: inactive; a7 integrin act: inactive; S2 tox: inactive; IL1B secr inh: inactive; D3 antag: inactive; D3 ag: inactive

What do the screens show for `CN(C)CCN(C)Cc1c2ccccc2c(CN(C)CCN(C)C)c2ccccc12`?
ATXN2 expr inh: inconclusive; a7 integrin act: inactive; S2 tox: inconclusive; IL1B secr inh: -84; D3 antag: inactive; D3 ag: inactive

What do the screens show for `C[C@H](NC(=O)c1nc[nH]c1C(=O)N1CCN(C(=O)OC(C)(C)C)CC1)C(=O)OC(C)(C)C`?
ATXN2 expr inh: inactive; a7 integrin act: inactive; S2 tox: inactive; IL1B secr inh: inactive; D3 antag: inactive; D3 ag: inactive

How did COc1ccc(C(=O)O/N=C(\N)Cc2ccc(Cl)c(Cl)c2)cc1OC do in these assays?
ATXN2 expr inh: inconclusive; a7 integrin act: inactive; IL1B secr inh: inactive; D3 antag: inactive; D3 ag: inactive
